TGFb SMAD3 inh – qHTS for Inhibitors of TGF-b; HepG2 CAGA-GFP TGF-b/SMAD3 reporter, GFP fluorescence, 18 h; TGF-beta stimulated, 500 pg/mL final; Potency, µM (top dose mostly 46.1 µM), inactives show top-dose activity, negative = inhibition, usual class: inhibitors; hit rate 1.2% among 410,000; AID 588855, 2011; further: on the % scale 0 is the no-effect control and ±100 the full control effect; nearly all actives have a fitted effect of over 65% in size
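GFP signal (ex488/em500-530) from TGF-beta-stimulated HEPG2 CAGA-GFP cells, 500 pg/mL final, 18 h at 37 degrees C in DMEM plus 1% FBS, normalized to unstimulated and DMSO-stimulated controls.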
HepG2 viability – qHTS for Inhibitors of TGF-b: Cytotox Counterscreen; Potency, µM (doses to about 46.1 µM), for inactives: at the top dose activity change, negative = cytotoxicity, most hits filed as cytotoxic; hit rate 0.76% among 410,000; AID 588856, 2011; HepG2 CAGA-GFP viability, ATP luminescence, 18 h
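HepG2 CAGA-GFP cells (1000/well, DMEM with 1% FBS) received compound, then TGF-beta at 500 pg/mL final, and were incubated 18 hours at 37 degrees C. Viability was read by CellTiter-Glo luminescence. Media-only wells were set as complete cell-killing and DMSO as no toxicity.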
KB-V1 cytotox – qHTS assay for MDR1-selective chemotherapeutics: Primary screen using the drug-selected MDR subline cells KB-V1 | KB-V1 MDR cells viability, CellTiter-Glo, 72 h | Potency, µM (series often up to 46.1 µM), actives largely listed as cytotoxic | hit rate 3.4% among 400,000 | AID 1347076, 2019; further: on the % scale 0 is the no-effect control and ±100 the full control effect; nearly all actives have a fitted effect of over 60% in size
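KB-V1 MDR subline cells in DMEM (phenol-red free, 10% FBS) exposed to compounds in qHTS concentration series for 72 h at 37 degrees C. Viability read by CellTiter-Glo luminescence; concentration-effect curves fitted after normalization and correction.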
HT1080-NT tox – qHTS for induction of synthetic lethality in tumor cells producing 2HG: qHTS for the HT-1080-NT fibrosarcoma cell line; HT-1080-NT fibrosarcoma viability, CellTiter-Glo ATP luminescence, 48 h; Potency, µM (series often up to 46.1 µM), without a hit: at the highest dose activity, negative = less viability, actives largely listed as cytotoxic; hit rate 1.6% among 360,000;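 further: NT is the 2HG producing partner of a matched IDH1 knockdown line; 0% = DMSO-treated cells and -100% = media-only wells without cells; nearly all actives have a fitted effect of over 55% in size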
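A 48-hour cytotoxicity screen used HT-1080-NT cells plated 2 hours before compound delivery. ATP-based CellTiter-Glo luminescence measured viability, normalized to DMSO and no-cell controls.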
KB-3-1 cytotox – qHTS assay for MDR1-selective chemotherapeutics: Primary screen using the parental adenocarcinoma cell KB-3-1 | KB-3-1 viability, CellTiter-Glo ATP luminescence, 72 h | Potency, µM (highest dose often 46.1 µM), most hits filed as cytotoxic | hit rate 1.4% among 400,000; further: on the % scale 0 is the no-effect control and ±100 the full control effect; nearly all actives have a fitted effect of over 60% in size
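Parental KB-3-1 viability, qHTS format: 72 h compound exposure, 37 °C; CellTiter-Glo; media-only wells and DMSO plates as controls; concentration-effect fits on corrected data.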
HT1080 IDH1KD tx – qHTS for induction of synthetic lethality in tumor cells producing 2HG: qHTS for the HT-1080-IDH1KD cell line. Potency, µM (doses to about 46.1 µM), for the others: top-dose activity, negative = toxicity, most hits filed as cytotoxic. hit rate 2% among 360,000. HT-1080 IDH1 knockdown viability, ATP luminescence, 48 h;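 further: 0% = DMSO wells and -100% = cell-free medium wells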
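Cytotoxicity counter-line: IDH1KD HT-1080, 48 h, CellTiter-Glo. Curves classed by r2, magnitude and activity.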
* hit, by the source's call; i = inactive; ? = inconclusive; / = not tested or not shown. The list is not random: actives were taken first. Their share in the collection is about 6.6%. The call rests on the fitted dose curve; in most records, active means well fitted curve in the direction sought with a large enough effect; inconclusive means small, poorly fitted or top-dose-only effect, or another doubt; inactive means no such curve, though single readings can be large; an effect the other way counts as inactive or inconclusive. Potency means the concentration at half of the fitted maximal effect.

SMILES	TGFb SMAD3 inh	HepG2 viability	KB-V1 cytotox	HT1080-NT tox	KB-3-1 cytotox	HT1080 IDH1KD tx
Cc1ccc(S(=O)(=O)N2CCN(c3nc(-c4ccncc4)nc4ccccc34)CC2)cc1	/	/	/	-11.0%	/	-27.8%
COc1ccc(C(C(=O)NC(C)(C)C)n2c(-c3ccc(C(F)(F)F)cc3)nc3ccccc32)cc1 (configuration not stated)	/	/	i	6.6%	i	9.4%
CCOc1cc(/C=N/NC(N)=O)cc(Br)c1OCc1ccccc1F	-9.6%	-1.5%	i	2.5%	i	0.3%
O=C(Cc1ccc(NC(=O)N2CCSc3ncccc32)cc1)NCCc1ccccc1	0.0%	-12.4%	i	/	i	/
Cc1sc2ncnc(SCC(=O)N3c4ccccc4Sc4ccc(Cl)cc43)c2c1C	-6.9%	0.0%	i	14.1%	i	15.3%
COc1ccc(-c2cc([C@H]3[C@H]4C=CC[C@@H](C)[C@@H]4C(=O)N3Cc3ccccc3)ccc2F)cc1	0.0%	-19.2%	?	?	16.4µM*	?
Cc1cc2oc(=O)c(CC(=O)NCCCO)c(C)c2c2occ(C(C)(C)C)c12	-29.7%	-26.9%	i	-5.7%	i	-2.1%
Cc1[nH]n(-c2ccccc2)c(=O)c1C=Nc1cccc2cccnc12	?	-28.7%	18.4µM*	-21.3%	?	?
CC[C@@]1(O)C(=O)OCc2c1cc1n(c2=O)Cc2cc3c(CN(C)C)c(O)ccc3nc2-1	?	-28.2%	?	1.16µM*	?	2.06µM*
O=C(CN1CCN(C2CCCCC2)C(=O)C1=O)Nc1ccc(Cl)cc1	-30.4%	3.4%	i	/	i	/
Cc1ccc2c(c1)[C@H]1[C@H](CO2)[C@H](c2ccccc2)[C@]2(C)C(=O)Nc3cc(F)ccc3C(=O)N12	-28.2%	-14.0%	?	?	?	8.2µM*
Cn1nnnc1SC1CC(=O)N(c2ccccc2)C1=O (configuration not stated)	-11.9%	14.0%	i	2.1%	i	-10.7%
CN(C)S(=O)(=O)c1cccc(N=c2scc(-c3ccc4c(c3)NC(=O)CO4)n2CC2CCCO2)c1 (configuration not stated)	8.7%	-35.2%	16.4µM*	?	?	?
Cc1nc(SCC(=O)NC(C)c2ccccc2)c2oc3ccccc3c2n1 (configuration not stated)	7.6%	-2.6%	5.17µM*	10.7%	i	10.9%
CN(C)Cc1csc(Nc2ccc(C(=O)c3ccccc3)cc2)n1	-24.3%	-24.2%	i	-7.7%	i	-29.2%
CCN1CCc2c(sc(NC(=O)c3ccc(S(=O)(=O)N(C)C4CCCCC4)cc3)c2C(N)=O)C1	?	11.2µM*	i	/	i	/
Cc1cnc2c3c(cc(Cl)c2c1)-c1ccccc1S(=O)(=O)N3	3.98µM*	-84.8%	/	/	/	/
COc1ccc(-n2c(-c3ccc(Cl)cc3)cc3c2CC(C)(C)CC3=O)c(OC)c1	17.8µM*	-50.2%	i	/	i	/
CCCn1c(SCC(=O)N(C)C2CCS(=O)(=O)C2)nc2sc3c(c2c1=O)CCC3 (configuration not stated)	-28.6%	-30.2%	23.1µM*	-4.9%	i	-22.2%
BrC(=C\c1ccccc1)/C=N/n1cnnc1	26.3%	1.5%	?	16.4µM*	i	20.6µM*
Cc1nc2ccccc2n1CCc1nc2c3ccccc3nc(SCc3ccc(C#N)cc3)n2n1	-6.6%	2.9%	i	/	i	/

High-throughput results (PubChem BioAssay)
